In the supplement of paper PMC9023506:
Counter-ions that a name gives are not always drawn.

tested on: Danio rerio larvae (5 dpf); assay: startle response to 20-s acoustic pulses, difference vs DMSO (percentage points (treated minus DMSO)); higher = more of the behaviour than the DMSO vehicle control; conditions: 10 µM; exposure time: 3 h pre-incubation + 3 h imaging
Description: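 5-dpf wild-type zebrafish larvae were imaged in 96-well plates. They were treated with 190 Tocris FDA-approved drugs at 10 µM (1 µl/ml DMSO) for 3 h before and 3 h during imaging at 28.5 °C, 48 larvae per drug. Automated image analysis gave % time moving and optomotor responses. Values are drug group mean minus DMSO vehicle mean (n=844), in percentage points, for 10 behaviours.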

Going from `N[C@@H]1C[C@H]1c1ccccc1` [Tranylcypromine hydrochloride] to `CN1C[C@H](C(=O)N[C@]2(C)O[C@@]3(O)[C@@H]4CCCN4C(=O)[C@H](Cc4ccccc4)N3C2=O)C[C@@H]2c3cccc4[nH]cc(c34)C[C@H]21` [Dihydroergotamine mesylate], the “startle response to 20-s acoustic pulses” value rises from -9.81 to 5.17.

Compared with `CC(C)C[C@H]1C(=O)N2CCC[C@H]2[C@]2(O)O[C@](NC(=O)[C@@H]3C=C4c5cccc6[nH]c(Br)c(c56)C[C@H]4N(C)C3)(C(C)C)C(=O)N12` [Bromocriptine mesylate], `COc1cc2c(cc1OC)C1CC(=O)C(CC(C)C)CN1CC2` (configuration not stated) [Tetrabenazine] is higher in “startle response to 20-s acoustic pulses” value: -8.49 for the first, -5.81 for the second.

Compared with `COc1ccc(C(CN(C)C)C2(O)CCCCC2)cc1` (configuration not stated) [Venlafaxine hydrochloride], `CCN(C)C(=O)Oc1cccc([C@H](C)N(C)C)c1` [Rivastigmine tartrate] is higher in “startle response to 20-s acoustic pulses” value: -5.93 for the first, 5.58 for the second.

Compared with `O=c1[nH]c2ccccc2n1C1CCN(CCCC(c2ccc(F)cc2)c2ccc(F)cc2)CC1` [Pimozide], `CC(O)(CS(=O)(=O)c1ccc(F)cc1)C(=O)Nc1ccc(C#N)c(C(F)(F)F)c1` (configuration not stated) [Bicalutamide] is lower in “startle response to 20-s acoustic pulses” value: 2.42 for the first, 0.332 for the second.

Compared with `C=C1C[C@@H]2[C@H](CC[C@]3(C)C(=O)CC[C@@H]23)[C@@]2(C)C=CC(=O)C=C12` [Exemestane], `C=CCN1C[C@H](C(=O)N(CCCN(C)C)C(=O)NCC)C[C@@H]2c3cccc4[nH]cc(c34)C[C@H]21` [Cabergoline] is lower in “startle response to 20-s acoustic pulses” value: 2.55 for the first, -8.7 for the second.

Going from `CC[C@@H](C(N)=O)N1CCCC1=O` [Levetiracetam] to `Cc1cccc([C@H](C)c2c[nH]cn2)c1C` [Dexmedetomidine hydrochloride], the “startle response to 20-s acoustic pulses” value rises from 1.64 to 6.09.
